# Bioassay records (PubChem BioAssay)
# Compounds with a hit are over-represented: about 22% of the library has one in this group of screens.
# CYP2C19 inhib: blockers of cytochrome P450 2C19 activity – biochemical, luminescence, ADME assay, primary screen. P33261. CYP2C19 Supersomes, luciferin-H EGE luminescence, 30 min. inhibition, % at 5 µM. 96,000 tested, 21% active;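 active means CYP2C19 inhibition above a set limit at 5 µM in the primary screen, cut at about 50% in these data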;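 further: plate controls were negative control wells for no effect and 2.5 mM tranylcypromine positive control for full effect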
# CYP2C19 act: human CYP2C19 activators, primary screen, biochemical, luminescence; recombinant CYP2C19, luciferin-H EGE luminescence; hits give high values; 0 = fully inhibited enzyme, 1 = untreated enzyme; activation factor at 5 µM; 96,000 tested, under 10 active; AID 1025, 2008;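 active means activation factor of at least 2 at 5 µM in the primary screen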;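 further: 0 = wells with 2.5 mM tranylcypromine and 1 = vehicle-only wells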
# Measles CPE: compounds protecting cells from measles virus cytopathic effect, primary screen, measles RdRp inhibitor project, single point, MLSMR library, absorbance. Measles virus-infected cells, CPE protection. protection (pct of control), % at 4 µM. 140,000 tested, 1.5% active; in the data active means protection mostly above about 24%, no sharp cut-off; inactive means mostly below about 26%
# CYP2C9 activ: human CYP2C9 activators, primary screen, biochemical, luminescence; activation factor at 5 µM; Cytochrome P450 2C9 (Homo sapiens), P11712; 96,000 tested, 1.4% active; recombinant CYP2C9, luciferin-H conversion; hits give high values; factor 1 = untreated enzyme, 0 = blocked; AID 1024, 2008;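 active means activation factor of 2 or more for CYP2C9 at a 5 µM dose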;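 further: 0 = sulfaphenazole-blocked wells and 1 = vehicle-only wells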
# Target sequence (P11712 whole entry, looked up): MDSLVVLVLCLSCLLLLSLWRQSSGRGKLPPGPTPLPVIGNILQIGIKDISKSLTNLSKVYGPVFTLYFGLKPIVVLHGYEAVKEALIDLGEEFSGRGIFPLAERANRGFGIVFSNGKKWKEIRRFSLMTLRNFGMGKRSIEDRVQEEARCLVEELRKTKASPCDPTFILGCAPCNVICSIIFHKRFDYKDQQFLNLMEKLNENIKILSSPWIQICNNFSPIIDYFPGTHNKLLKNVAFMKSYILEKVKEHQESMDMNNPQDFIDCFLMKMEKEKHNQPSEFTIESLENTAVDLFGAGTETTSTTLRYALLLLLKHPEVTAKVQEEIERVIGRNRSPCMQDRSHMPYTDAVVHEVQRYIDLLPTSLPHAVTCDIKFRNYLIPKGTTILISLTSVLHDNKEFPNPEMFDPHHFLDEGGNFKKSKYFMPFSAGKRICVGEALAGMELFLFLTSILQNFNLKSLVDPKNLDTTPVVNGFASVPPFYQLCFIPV
# CYP2C9 inh: blockers of cytochrome P450 2C9 activity – biochemical, luminescence, ADME assay, primary screen; CYP2C9 Supersomes, luciferin-H conversion; inhibition, % at 5 µM; 96,000 tested, 20% active;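 active means blocking of liver enzyme CYP2C9 beyond about 50% at 5 µM, limit read from the data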
# Starred values were filed as active, the others as inactive; . = no result given.
SMILES,CYP2C19 inhib,CYP2C19 act,Measles CPE,CYP2C9 activ,CYP2C9 inh
C=CCn1c(SC(C)C(=O)NCc2ccc3c(c2)OCO3)nnc1C1CCCCC1 (stereo unspecified),56.1*,0.4,16.4,0.4,57.1*
Cc1c(Cl)cnc(NC(=O)CSc2nnc3ccccn23)c1Cl,4.4,1,4.1,1,-2.4
CCOC(=O)c1csc(NC(=O)CSc2nnc(C3CC3)n2C)n1,-1.8,1,9.6,1,1.7
COc1cccc(Cn2nnc(C(=O)Nc3ccc(C)cc3)c2N)c1,24.6,0.8,27.5,2.1*,-108.2
CCCCOc1ccc(C(=O)N/C(=C\c2ccc([N+](=O)[O-])cc2)C(=O)OCc2ccco2)cc1,.,.,8.5,.,.
CC(C)Oc1ccc(Cn2c(=O)sc3ccccc32)cc1,.,.,11.9,.,.
Cc1cccc(-c2nnc(SCC3CNC(=O)O3)n2-c2ccc(Cl)cc2)c1 (stereo unspecified),.,.,8.6,.,.
O=C(NC(=Nc1ccccc1)N1CCOCC1)Nc1ccccc1,54.7*,0.5,2.1,0.4,56.4*
COc1cc(C(=O)Nc2ccc3c(c2)C(=O)N(CCC(=O)O)C3=O)cc(OC)c1OC,.,.,8.1,.,.
COc1cc(O)c2c(=O)c3c(OC)c(O)ccc3oc2c1,.,.,5.8,.,.
Cc1c(NS(=O)(=O)N2CCCC2)c(=O)n(-c2ccccc2)n1C,23.1,0.8,.,1,3.8
Cc1c(C(=O)O)oc2c1/C(=N\O)CCC2,.,.,7.7,.,.
CN1CC(=O)N(C)c2nc(Br)n(C)c2C1=O,-13.8,1.1,3.2,1.2,-19.4
CCCn1c(-c2ccccc2)nc2c(=O)n(C)c(=O)[nH]c21,4.5,1,2.6,1,-3.8
C[n+]1ccn(CC(=O)c2ccc(Cl)cc2)c1,.,.,38.8*,.,.
CC(C)CC(=O)Nc1ccc2oc(-c3ccncc3)nc2c1,51.7*,0.5,20.6,0.3,69.2*
COc1ccc(CCC(=O)NCCc2cn3c(C)csc3n2)cc1,53.0*,0.5,4.2,1,1.9
CN(C)CCNC(=S)Nc1ccc(Cl)cc1Cl,.,.,3.2,.,.
CCCCNC(=O)c1cc2c(=O)n3cccc(C)c3nc2n(Cc2ccncc2)c1=N,64.6*,0.4,3.5,0.6,44.2
CC1(C)N=C(SCC(=O)Nc2ccc(Cl)cc2)C(c2ccccc2)=N1,76.6*,0.2,30.2,0.3,68.0*
CCc1nnc(NC(=O)CSc2nccn2-c2cccc(C)c2)s1,16.0,0.8,18.3,0.7,29.6
CCOc1cc(C2C(C(=O)OC)=C(C)N=C3SCCC(=O)N32)ccc1OC(C)=O (stereo unspecified),35.4,0.6,22.2,0.7,30.4
CC(C)(C)OC(=O)NNC1CC(=O)N(c2ccccc2F)C1=O (stereo unspecified),6.6,0.9,5.1,1,4.9
CCc1cc(/C(Cc2csc(C)n2)=N/O)c(O)cc1O,55.6*,0.4,5.0,0.7,31.1
N#CC1=C2SCN(c3ccccc3)CN2C(=O)CC1c1cccs1 (stereo unspecified),50.0*,0.5,9.3,0.2,83.2*
SMILES,CYP2C19 inhib,CYP2C19 act,Measles CPE,CYP2C9 activ,CYP2C9 inh
Cc1ccc(C)c2[nH]c(=O)c(CN(CCN3CCOCC3)Cc3nnnn3CC3CCCO3)cc12 (stereo unspecified),-5.6,1.1,4.5,1.1,-13.6
CCN(CCCNC(=O)c1ccc(N2CCCC2=O)cc1)c1cccc(C)c1,29.8,0.7,4.6,0.9,13.2
CCOC(=O)CSc1nc2ccccc2c(=O)n1CCCCCC(=O)NCc1ccco1,59.7*,0.4,3.8,0,96.8*
Cc1cc(C)n(-c2cc(N3CCN(S(=O)(=O)c4ccc(Br)cc4)CC3)ccc2[N+](=O)[O-])n1,.,.,8.3,.,.
CCC(SC1=Nc2ccccc2C2=NC(CC(C)C)C(=O)N12)C(=O)Nc1ccc2c(c1)OCO2 (stereo unspecified),56.9*,0.4,10.6,0.2,83.8*
COc1ccc(C(=O)OC2CCN(C)CC2)cc1,.,.,8.4,.,.
CCOC(=O)C1CCCN(C(=O)c2c(-c3ccccc3Cl)noc2C)C1 (stereo unspecified),78.7*,0.2,5.6,0.3,69.4*
Cc1cc(C)c(S(=O)(=O)N2CCN(c3ccc([N+](=O)[O-])c(-n4nc(C)cc4C)c3)CC2)c(C)c1,18.4,0.8,2.2,0.4,60.2*
COCCNC(=O)C(c1ccco1)N(Cc1ccc(OC)cc1)C(=O)Cn1nnc2ccccc21 (stereo unspecified),-4.1,1,16.2,1.1,-6.0
CCn1c(SCC(=O)c2c[nH]c3ccccc23)nc2cc(S(=O)(=O)N3CCOCC3)ccc21,.,.,22.6,.,.
O=C(CCCn1c(=O)c2sccc2n(CC(=O)OCc2ccccc2)c1=O)NCc1ccco1,50.9*,0.5,0.7,1,2.3
Nc1c(S(=O)(=O)c2cccs2)c2nc3ccccc3nc2n1Cc1ccc2c(c1)OCO2,42.4,0.6,4.0,0.1,90.9*
CCCCN(N=Nc1nonc1OC)c1nonc1OC,85.4*,0.1,6.2,0.3,72.9*
Cc1ccc2nc(-c3cccnc3SCC(=O)N3c4ccccc4CC3C)[nH]c2c1 (stereo unspecified),8.2,0.9,5.2,0.8,15.5
CC(=O)Nc1ccc(S(=O)(=O)NCc2ccc(C(=O)NCCN3CCCCCC3)cc2)cc1,.,.,5.9,.,.
CCc1sc(N(C(=O)Cc2ccccc2)c2ccc(F)cc2)nc1-c1ccccc1,86.3*,0.1,5.4,0.5,50.9*
O=C(Nc1cccc(S(=O)(=O)C(F)F)c1)c1ccc(Cl)c(S(=O)(=O)N2CCOCC2)c1,-12.2,1.1,23.5,1,-1.8
CN(C1CCCCC1)S(=O)(=O)c1ccc2c(c1)c(=O)c(C(=O)NCCCN1CCCC1)cn2C,11.0,0.9,14.7,0.8,15.7
CCCSc1nnc(-c2cccc(S(=O)(=O)N(C)C)c2)n1-c1cc(OC)ccc1OC,77.2*,0.2,13.3,0.1,86.5*
Cc1cc(NC(=O)c2ccc(S(=O)(=O)Nc3ccccc3)cc2)no1,21.4,0.8,4.2,0.5,52.0*
COc1cc(/C=N/NC(=O)c2cccnc2)ccc1OS(=O)(=O)c1ccc(C)cc1,.,.,7.4,.,.
COc1ccccc1NC(=O)CNC(=O)c1ccccc1,65.7*,0.3,0.4,0.8,23.4
C=C(C)CSc1nncn1/N=C/c1ccc(OC)cc1,62.9*,0.4,5.8,0.4,55.1*
Cc1cccc(NC(=O)CN(C)S(=O)(=O)c2cccc3nsnc23)c1C,60.0*,0.4,18.7,1.4,-38.0
